Screening data (PubChem BioAssay)
This is a sample that favours compounds with a hit; in the whole collection about 2.6% have one here.
A549 tox: kills or reduces viability of A549 cells in Nrf2 counter-screen | 0.16% of 390,000 active | Potency, µM (highest dose often 46 µM), for inactives: top-dose activity change, negative = cytotoxicity, usual class: inhibitors | A549 ARE-Fluc cells, CellTiter-Fluor viability, 18-24 h; also: potency is read from the fitted curve at half-maximal effect; % is scaled to controls: 0 for no effect and ±100 for the full control effect
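A549 ARE_Fluc cells in 5% FBS OPTI-MEM were exposed to compounds in concentration-response for 18-24 h at 37 deg C. Viability was read by CellTiter-Fluor fluorescence (Ex 405/Em 525) after 30 min, before the luciferase read.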
CCT chaperon mod: cytosolic chaperonin activity modulation | 0.3% of 360,000 active | purified chaperonin ATPase assay, HTRF ADP detection, 30 min | activity change, % (concentration not given with the values), hits read low; in the data active = activity change below about -30%; also: % is scaled to controls: 0 for no effect and ±100 for the full control effect
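First, chaperonin was dispensed at 40 nM or 20 nM final depending on batch activity. Next, compounds were pinned at 76 uM and ATP added at 10 uM. After 30 min at 37 °C, ADP detection reagents ran 30 min at ambient temperature.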
TCR activator: activators of T cell receptors | primary human leukocytes, anti-CD3, IL-2 HTRF, 48 h | Potency, µM (doses to about 9.22 µM), inactives show at the highest dose activation of IL-2 secretion, usual class: activators | 330,000 tested, under 10 active | AID 504894; also: % of control where 0% means no effect
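48 hr co-incubation of compounds, a-CD3 beads and primary human leukocytes; IL-2 quantified homogeneously by HTRF with anti-IL-2 K and d2 conjugates.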
A-T KAP1 phos: candidate therapy for ataxia-telangiectasia | F2112 A-T fibroblasts, KAP-1 phosphorylation AlphaLISA; neocarzinostatin DNA damage 30 min before lysis | Potency, µM (series often up to 57.5 µM), inactives show at the top dose activation, most hits filed as activators | 0.19% of 320,000 active | AID 485349; also: potency is read from the fitted curve at half-maximal effect; % of control where 0% means no effect; nearly all actives have a fitted effect of over 45% in size
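ATM-like activity read as KAP-1 phosphorylation via AlphaLISA donor/acceptor antibody pairs after lysis and 6 hr at 25C. Cells were ATM-null patient fibroblasts (F2112, hTERT), dosed 60 min, then exposed to the DSB inducer NCS for 30 min.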
Nrf2 block: inhibitors of Nrf2 signaling. A549 ARE-Fluc reporter, luciferase luminescence, 18-24 h. Potency, µM (series often up to 46 µM), for inactives: top-dose activity change, negative = inhibition, actives largely listed as inhibitors. 2.1% of 360,000 active. AID 504444; also: potency is read from the fitted curve at half-maximal effect; % is scaled to controls: 0 for no effect and ±100 for the full control effect; nearly all actives have a fitted effect of over 60% in size
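Reporter: ARE-Fluc in A549. Exposure: 18-24 h, 37 °C, 5% CO2, 5% FBS OPTI-MEM. Readouts: fluorescent cytotoxicity (CellTiter-Fluor), then luminescent Nrf2 signal after BugLite.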
Nrf2 activator: Nrf2 pathway activation; Potency, µM (top dose mostly 46.1 µM), for inactives: at the top dose activation, usual class: activators; AREc32 ARE-luciferase reporter (MCF7-derived line), luminescence, 24 h; 0.31% of 410,000 active; also: potency is read from the fitted curve at half-maximal effect; % of control where 0% means no effect; nearly all actives have a fitted effect of over 65% in size
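Nrf2 activation is followed as ARE-luciferase induction in the AREc32 line after one day of compound treatment; luminescence is read with Steady-Glo.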
* hit, by the source's call; [ ] = dose if it differs, or a comment. Unless noted, calls follow the shape of the dose curve; as a rule, active = well fitted curve in the direction sought with a large enough effect; inconclusive = small, poorly fitted or top-dose-only effect, or another doubt; inactive = no such curve, though single readings can be large; an effect the other way counts as inactive or inconclusive.

Results for O=C(COc1ccc(Cl)cc1)NNC(=S)NCc1ccccc1 ?
A549 tox: 1.6%; CCT chaperon mod: -0.6; TCR activator: 1.4%; A-T KAP1 phos: 23.4%; Nrf2 block: 2.5%; Nrf2 activator: 0.7%

What do the screens show for `COC1=C(Nc2ccc(O)cc2)C(=O)c2ccccc2C1=O`?
A549 tox: inconclusive; CCT chaperon mod: -1.0; TCR activator: -3.1%[46.1 µM]; A-T KAP1 phos: -10.5%; Nrf2 block: 23.1µM*; Nrf2 activator: -0.2%

Results for COc1cccc(CNC(=O)Nc2cc(C(=O)NCc3cccc(F)c3)ccc2N2CCCC2)c1 ?
A549 tox: -7.9%; Nrf2 activator: 0.4%

How did CCOc1cc(Br)c(CN2C(=O)NC3(CCCCCC3)C2=O)cc1OCC do in these assays?
A549 tox: inconclusive; CCT chaperon mod: 1.5; TCR activator: -12.2%; A-T KAP1 phos: 1.0%; Nrf2 block: 20.6µM*; Nrf2 activator: 2.6%

What do the screens show for `COc1ccc(-c2ccc3c(c2)S(=O)(=O)c2cccc(C(=O)N4CCN(c5ccccn5)CC4)c2C3=O)cc1OC`?
CCT chaperon mod: -31.9*; Nrf2 activator: 0.0%

Results for C=CCn1c(SCC(=O)Nc2c(C)n(C)n(-c3ccccc3)c2=O)nnc1-c1cccnc1 ?
A549 tox: -1.7%; CCT chaperon mod: 0.3; TCR activator: 1.1%; A-T KAP1 phos: 13.7%; Nrf2 block: 16.6%; Nrf2 activator: -0.9%

What do the screens show for `O=C(N=Nc1c(O)[nH]c2ccc(Br)cc12)c1ccco1`?
CCT chaperon mod: -2.5; Nrf2 activator: 5.01µM*

Results for CCc1cccc(-n2c(C)nc3c(cnn3-c3ccc(Cl)cc3)c2=O)c1 ?
A549 tox: -0.1%; Nrf2 block: 16.4µM*; Nrf2 activator: -0.5%

Results for C[C@@H]1C[C@H]2[C@@H]3C[C@H](F)C4=CC(=O)C=C[C@]4(C)[C@@]3(F)[C@@H](O)C[C@]2(C)[C@@]1(O)C(=O)COC(=O)C(C)(C)C ?
A549 tox: 1.1%; CCT chaperon mod: 1.6; TCR activator: -4.5%; A-T KAP1 phos: 10.5%; Nrf2 block: 0.0517µM*; Nrf2 activator: -0.5%

Results for O=C(CSc1nc2ccccc2nc1Cc1ccc(Cl)cc1)N1CCCc2ccccc21 ?
A549 tox: -2.9%; Nrf2 activator: 3.6%

Results for CCc1ccc(NC(=O)c2cc3c([nH]c2=O)CC(C)(C)CC3=O)cc1 ?
A549 tox: -3.7%; Nrf2 block: 20.2%; Nrf2 activator: 1.6%

What do the screens show for `COc1ccc(-c2nc3ccccc3c(=O)n2Cc2ccccc2)cc1COc1ccc(NC(C)=O)cc1`?
A549 tox: -8.3%; Nrf2 block: 8.3%

What do the screens show for `CCC1=C(CC2NCCc3ccccc32)CC2c3cc(OC)c(OC)cc3CCN2C1` (stereo not given)?
A549 tox: 7.31µM*; CCT chaperon mod: -2.7; TCR activator: -3.8%; Nrf2 block: 3.66µM*; Nrf2 activator: -1.5%

How did Cc1ccc(Sc2c(C#N)c(-c3ccccc3)nn2C)cc1 do in these assays?
A549 tox: -27.7%[1.84 µM]; CCT chaperon mod: -0.5; A-T KAP1 phos: 10.2%; Nrf2 block: 5.8µM*; Nrf2 activator: 0.1%

What do the screens show for `Cc1ccc(CN2CCSc3ccc(C(=O)N4CCN(c5ccccc5)CC4)cc32)cc1`?
A549 tox: 9.1%; Nrf2 block: -0.7%; Nrf2 activator: 0.0%

Results for Cc1cc(C)cc(NC(=O)CCc2c(C)nc3nc(CNC(=O)c4cccc(F)c4)nn3c2C)c1 ?
A549 tox: 0.1%; Nrf2 block: -18.2%; Nrf2 activator: 3.7%

What do the screens show for `Cc1cc(C(=O)COC(=O)c2ccc(NC(=O)CC#N)cc2)c(C)n1CC(F)(F)F`?
CCT chaperon mod: 1.3; Nrf2 activator: 2.6%

What do the screens show for `CCc1ccc(CNC(=O)CCCn2ccc3cc(S(=O)(=O)N4CCCC4)ccc32)cc1`?
A549 tox: -22.1%; Nrf2 block: inconclusive; Nrf2 activator: -0.7%

Results for CCn1nc(C(=O)Nc2cccc3ccccc23)c(Cl)c1Cl ?
A549 tox: 8.7%; CCT chaperon mod: 2.2; TCR activator: 0.4%; A-T KAP1 phos: 35.9%; Nrf2 block: 10.5%; Nrf2 activator: 7.08µM*

How did O=C(Nc1cccc(C(=O)N2CCCC2)c1)C1CCCC1 do in these assays?
A549 tox: 10.1%; CCT chaperon mod: 1.0; TCR activator: 4.4%; Nrf2 block: 6.2%; Nrf2 activator: -1.1%

What do the screens show for `CC1CCC2(C1)N=C(Nc1nc3ccccc3o1)NC1=C2C(=O)CCC1` (stereo not given)?
A549 tox: -4.4%; Nrf2 block: -8.1%

How did CN(C)C(=O)c1cc([N+](=O)[O-])ccc1O do in these assays?
A549 tox: -19.2%; CCT chaperon mod: 2.0; TCR activator: -0.9%; A-T KAP1 phos: -5.1%; Nrf2 block: 10.3%; Nrf2 activator: -0.5%

What do the screens show for `CCCCNC(=O)c1cn(CC(C)C)c(=O)c2c1c1ccccc1n2C`?
A549 tox: -12.5%; CCT chaperon mod: -0.5; TCR activator: -5.4%; A-T KAP1 phos: inconclusive; Nrf2 block: -0.8%; Nrf2 activator: -0.2%

How did O=C(CNC(=S)NC(=O)c1ccccc1Br)c1ccccc1 do in these assays?
A549 tox: 8.4%; CCT chaperon mod: -4.6; TCR activator: -5.7%; A-T KAP1 phos: 2.4%; Nrf2 block: inconclusive; Nrf2 activator: 2.24µM*

How did Cc1cc(Nc2cccc(Cl)c2)nc2ccc(NC(=O)c3cncc(Br)c3)cc12 do in these assays?
A549 tox: inconclusive; Nrf2 block: 18.4µM*; Nrf2 activator: -2.1%

Results for CCC(=O)N1CCc2cc(S(=O)(=O)CCC(=O)NCc3cccc(OC)c3)ccc21 ?
A549 tox: -0.2%; CCT chaperon mod: -65.8*; TCR activator: -9.1%; A-T KAP1 phos: 8.2%; Nrf2 block: 1.6%; Nrf2 activator: -0.9%

What do the screens show for `COC(=O)[C@]1(C)CCC[C@@]2(C)C3CC[C@@]4(C)C[C@]3(CCC21)CC(=O)N4Cc1ccc(OC)cc1` (stereo not given in full)?
A549 tox: -7.2%; CCT chaperon mod: 0.5; TCR activator: 2.4%; A-T KAP1 phos: -16.3%; Nrf2 block: 14.6µM*; Nrf2 activator: -0.2%

How did CC1=NNC(=O)/C1=C\c1cn(-c2ccccc2)nc1-c1ccc(Cl)cc1 do in these assays?
A549 tox: 20.6µM*; CCT chaperon mod: 2.2; TCR activator: 3.5%; A-T KAP1 phos: inconclusive; Nrf2 block: 13µM*; Nrf2 activator: inconclusive
